This is a sample that favours compounds with a hit; in the whole collection about 0.97% have one here.
Mm-Cpn inhibitor: inhibitors of Methanococcus maripaludis chaperonin TRiC (MmCpn); Potency, µM (series often up to 76.9 µM), hits mostly inhibitors; actives 0.031% (n = 330,000); AID 504842; purified Mm-Cpn ATPase, ADP Transcreener TR-FRET; note: nearly all actives have a fitted effect of over 80% in size
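Reaction buffer contained 30 mM Tris pH 7.4, 100 mM KCl, 5 mM MgCl2 and 1 mM DTT. Mm-CPN (25 nM final) hydrolysed 10 uM ATP over 30 min at 37°C; ADP was read by HTRF.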
uPA generation: inhibitors of cell surface uPA generation; cell surface uPA generation assay, qHTS; Potency, µM (doses to about 38.3 µM), usual class: inhibitors; actives 0.31% (n = 330,000); AID 540303; active = well fitted inhibition curve with a large enough effect; inconclusive = small, poorly fitted or top-dose-only effect; inactive = no such curve, though single readings can be large or run the other way; tested in mouse RAW 264.7 cells; note: nearly all actives have a fitted effect of over 55% in size
CCT modulator: cytosolic chaperonin activity modulation | purified chaperonin ATPase assay, HTRF ADP detection, 30 min | activity change, % (concentration not given with the values), hits read low | actives 0.3% (n = 360,000) | AID 651819; in the data active = activity change below about -30%
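Enzyme 40 or 20 nM (batch-dependent) in Tris pH 7.4/KCl/MgCl2/DTT; cpd 76 uM single point; ATP 10 uM; 30 min 37 °C; Transcreener ADP HTRF detection, 30 min RT; ratio 665/615.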
Epigenetic derep: regulators of epigenetic silencing causing reporter derepression in mouse cells. murine LDR cells, GFP reporter derepression, 30 h. Potency, µM (doses to about 53.9 µM), hits mostly activators. actives 0.2% (n = 280,000). AID 1865; note: nearly all actives have a fitted effect of over 60% in size
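Reporter derepression read as number of fluorescent GFP-positive objects, 20-120 um in size, counted by laser-scanning cytometer. Mouse LDR line with an epigenetically silenced CMV-GFP locus; compound incubation 30 h, 37 C.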
Akt phos inh: blocks phosphorylation of Akt; Neuro2A IGF-stimulated pAkt S473 HTRF, 20 min; hits give low values; activity change, % for hits at 50 µM; AID 651550; actives 0.32% (n = 360,000); in the data active = activity change below about -80%; inconclusive = mostly about -51% to -80%
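Neuro2A cells (4,500/well, DMEM with 0.5% FBS) were treated with compound at a single 50 µM final concentration, stimulated with 6 nM IGF for 20 min at 37 °C, and lysed. Phospho-Akt Ser473 was read by HTRF as 665/615 ratio ×10^4.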
MBNL1-CUG inh: inhibitors of human MBNL1 binding to CUG repeat RNA; Q9NR56; TR-FRET MBNL1-His/biotin-(CUG)12 binding, 665/545 ratio; Potency, µM (series often up to 57.5 µM), actives largely listed as inhibitors; actives 0.036% (n = 280,000); active = well fitted inhibition curve with a large enough effect in the signal ratio, with a control signal flat, not every such curve was filed as active; inconclusive = small, poorly fitted or top-dose-only effect, or effect the other way, or a change in a side signal; inactive = no such curve, though single readings can be large or run the other way; the % refers to the signal ratio
Target sequence (Q9NR56 whole entry, looked up): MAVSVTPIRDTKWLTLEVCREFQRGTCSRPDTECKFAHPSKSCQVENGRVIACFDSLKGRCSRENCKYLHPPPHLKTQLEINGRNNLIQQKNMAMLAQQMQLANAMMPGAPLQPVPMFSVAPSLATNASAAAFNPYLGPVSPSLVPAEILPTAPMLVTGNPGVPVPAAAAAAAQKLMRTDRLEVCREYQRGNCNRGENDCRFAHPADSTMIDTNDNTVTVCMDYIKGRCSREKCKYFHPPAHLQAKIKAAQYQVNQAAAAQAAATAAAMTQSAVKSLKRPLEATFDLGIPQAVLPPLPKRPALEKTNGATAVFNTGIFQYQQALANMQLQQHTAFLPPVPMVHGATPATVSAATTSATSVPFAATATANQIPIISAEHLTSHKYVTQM
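Compound titration spanned 92 nM–58 uM against the MBNL1-His/biotin-(CUG)12 complex. After 60 min at room temperature with 5 nM streptavidin-XL665 and 0.055 ng/ul terbium anti-His, ratiometric 665/545 nm emission (Ex 340 nm) normalized to controls.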
Hits are given with their value; . = inactive; ? = inconclusive; / = no result shown. Unless noted, calls come from the whole dose curve; as a rule, active = well fitted curve in the direction sought with a large enough effect; inconclusive = small, poorly fitted or top-dose-only effect, or another doubt; inactive = no such curve, though single readings can be large; an effect the other way counts as inactive or inconclusive.

SMILES	Mm-Cpn inhibitor	uPA generation	CCT modulator	Epigenetic derep	Akt phos inh	MBNL1-CUG inh
CCOc1ccc2[nH]c(C)c(CN3CCN(CC)CC3)c(=O)c2c1	.	.	.	.	-122%	.
O=c1c2ccccc2oc2ccc(C#CC3(O)CCCCC3)cc12	/	2.8µM	.	/	.	/
CSc1ccccc1NC(=O)c1c(Br)cnn1C	.	.	.	.	-122%	.
CCCN1C(=O)S/C(=C/c2ccc(N3CCOCC3)o2)C1=O	.	.	.	10µM	.	?
CCCC12CN3CC(C)(CN(C1)C3c1cn(CC)c3ccccc13)C2=O (stereo not given)	/	/	/	.	/	/
CCCc1cc(C(=O)N/N=C/c2ccc(CC)s2)c2ccccc2n1	.	.	.	.	-118%	.
CCOc1ccc(N(CC(=O)Nc2cccc(F)c2)S(=O)(=O)c2c(C)noc2C)cc1	.	?	.	.	.	.
O=C(Oc1ccc(C(=S)N2CCOCC2)cc1)c1cccc(Cl)c1	.	.	-63	/	.	.
CC(C)(C)n1nc2c(c1NC(=O)Cc1ccccc1)CS(=O)(=O)C2	.	.	.	.	.	.
O=C(NCc1ccccc1CN1CCCC1)c1ccc(Cl)c(N2CCCC2=O)c1	.	.	.	/	.	/
O=C(Nc1nc(-c2ccccn2)cs1)c1ccc2c(c1)OCCO2	.	2.51µM	.	.	.	.
CCN(c1ccccc1)S(=O)(=O)c1ccc(Oc2ccc(C(C)=O)cc2OC)nc1	.	.	.	/	.	/
COc1ccc(N(CC(=O)NCc2ccc(F)cc2)S(=O)(=O)c2c(C)noc2C)cc1	.	.	.	.	.	.
CCCc1ccc(-c2cc(C(=O)N3CCN(c4ccccn4)CC3)c3ccccc3n2)cc1	.	7.1µM	.	/	.	.
Cc1ccc(F)c(NC(=O)c2c(-c3ccccc3)noc2C)c1	.	.	.	/	.	.
CN(C)CC(C)(C)CNC(=O)c1ccc(-n2c(=O)c(=O)[nH]c3ccccc32)cc1	/	/	/	.	/	/
O=C(NNC(=O)C12CC3CC(CC(C3)C1)C2)c1ccccc1O	.	.	.	/	.	/
CCCc1cc(=O)oc2c3c(c4c(c12)OC(C)(C)C=C4)OC(C)C(C)C3O (stereo not given)	.	1.4µM	.	.	.	.
Cc1ccc(C(=O)Nc2c(C)n(C)n(-c3ccccc3)c2=O)cc1S(=O)(=O)N1CCOCC1	.	.	.	.	.	.
CCOc1ccccc1C1N=C(c2ccc(OC)cc2)CC(c2ccccc2O)N1 (stereo not given)	.	.	.	?	.	.
Cc1ccc2cc(/C=N/NC(=O)c3ccc(F)cc3)c(Cl)nc2c1	.	.	.	.	.	.
CCOc1ccc(NC(=O)CN(C)C(=O)CCNC(=O)c2ccccc2Cl)cc1OCC	.	.	-44.4	/	.	/
CC1(c2ccc(OC(F)F)cc2)NC(=O)N(CC(=O)Nc2cccc(F)c2)C1=O (stereo not given)	.	.	.	/	.	.
O=C(NC1CCCCC1)c1ccc(Cc2nc3ccccc3[nH]2)cc1	/	/	/	.	/	/
Cc1ccc(NC(=O)CCC(=O)N2CCSc3ccccc32)cc1Cl	/	/	/	.	/	/
CCc1ccc2nc(SCC(=O)N3CC(=O)Nc4ccccc43)c(C#N)cc2c1	.	.	.	18µM	.	.
CCn1c(NCc2ccc3c(c2)OCO3)nc2ccccc21	.	.	.	.	-106%	.
Cc1ccccc1[C@@H](NC(=O)OC(C)(C)C)C(=O)OC(C)(C)C	.	.	.	/	.	/
COc1ccccc1C(=O)NCCC(=O)N1CC(=O)Nc2ccccc21	.	.	.	.	.	.
Cc1ccc(C(=O)CCS(=O)(=O)c2ccc(F)cc2)cc1	.	11µM	.	/	.	.
